Experiment [1] is described as follows: qHTS profiling of the MIPE4 collection as inhibitors of Plasmodium falciparum (3D7) proliferation (AID 743344).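 Also: scaled between DMSO vehicle wells and 0.29 µM artemisinin as full inhibition.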 Particulars: P. falciparum 3D7 in erythrocytes, SYBR Green DNA fluorescence, 72 h; at 28.5 µM unless noted. The procedure, abridged:
(§1)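 Erythrocytes infected with P. falciparum (0.3% parasitemia, 2.5% hematocrit) incubated with compounds 72 h at 37 C, 5% CO2. Lysis with saponin/Triton buffer containing SYBR Green I, overnight at room temperature in the dark; DNA fluorescence (485/535 nm) normalised to 0.29 uM artemisinin and DMSO.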

The nature of experiment [2]: qHTS profiling of the MIPE4 collection as inhibitors of Plasmodium falciparum (DD2) proliferation (Rep 2) (AID 743346). Particulars: P. falciparum Dd2 in erythrocytes, SYBR Green DNA, 72 h; at 28.5 µM unless noted. In a few lines:
as §1

Experiment [3] can be described thus: qHTS profiling of the MIPE4 collection as inhibitors of Plasmodium falciparum (HB3) proliferation (AID 743347).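 Also: plate controls were DMSO vehicle wells for no effect and artemisinin wells for full effect.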 Particulars: P. falciparum HB3 in erythrocytes, SYBR Green DNA, 72 h; at 28.5 µM unless noted. The procedure, abridged: as §1
Experiment [4] in a line: High-throughput drug toxicity screening in the BPDCN cell line Gen2.2 (AID 1224824).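 Also: cells exposed to compounds for 48 h before reading.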 Particulars: Gen2.2 BPDCN cells; at 45.8 µM (top of the series) unless noted. In a few lines:
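Gen2.2 cells (500/well) in phenol red-free RPMI with 10% FBS were exposed to compounds for 48 h at 37 °C, 5% CO2. Viability was read by CellTiter-Glo luminescence and normalized to DMSO (100%) and 9.2 uM bortezomib (0%).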

Experiment [5] is described as follows: qHTS assay for measurement of the activity of small molecule inhibitors on Zika virus induced Caspase-3 activity in human iPSC derived neural progenitor cells (hNPCs) (AID 1224857; active = well fitted inhibition curve with a large enough effect; also: % of control where 0% means no effect; nearly all actives have a fitted effect of over 65% in size). In a few lines:
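Values are percent inhibition of virus-induced caspase-3/7 signal, scaled between uninfected cells and ZIKV-infected cells. Infection used 2 FFU/cell for 6 h after 1 h compound exposure.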

Experiment [6] in a line: qHTS assay for measurement of the activity of small molecule inhibitors on Zika virus induced Caspase-3 activity in human astrocytoma cells (AID 1224859; active = well fitted inhibition curve with a large enough effect;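 also: plate controls were ZIKV-infected untreated cells for no effect and uninfected cells for full effect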). The procedure, abridged: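 Compound added 1 h pre-infection; ZIKV 2 FFU/cell on SNB-19 cells, 6 h, 37 C/5% CO2. Caspase-Glo 3/7 luminescence; values as % inhibition of ZIKV-induced caspase activity.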
Experiment [7] in a line: qHTS Screen of the MIPE 4.0 Collection Against Ewings Sarcoma (TC71) (AID 1259253; active = well fitted inhibition curve with a large enough effect; also: nearly all actives have a fitted effect of over 40% in size; also: potency is read from the fitted curve at half-maximal effect). The procedure, abridged:
(§2)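 Here, cells in 5% FBS RPMI were exposed for two days (48 h) to compound dilutions added four hours after plating. ATP-based CellTiter-Glo luminescence measured viability, normalized to vehicle and no-cell blanks.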

Experiment [8] can be described thus: qHTS Screen of the MIPE 4.0 Collection Against Ewings Sarcoma (EW8) (AID 1259255; active = well fitted inhibition curve with a large enough effect; also: nearly all actives have a fitted effect of over 35% in size; also: potency is read from the fitted curve at half-maximal effect;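 as to viability: 100% = DMSO-treated cells and 0% = medium-only wells without cells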). In a few lines: as §2
A short description of experiment [9]: qHTS profiling of the MIPE4 collection as inhibitors of Plasmodium falciparum (DD2) proliferation (AID 743345). Particulars: P. falciparum Dd2 in erythrocytes, SYBR Green DNA, 72 h; at 28.5 µM unless noted. The procedure, abridged: as §1
A short description of experiment [10]: qHTS Screen of the MIPE 4.0 Collection Against Ewings Sarcoma (RDES) (AID 1259252; active = well fitted inhibition curve with a large enough effect; also: nearly all actives have a fitted effect of over 35% in size; also: potency is read from the fitted curve at half-maximal effect). In a few lines: as §2
Experiment [11] can be described thus: qHTS Screen of the MIPE 4.0 Collection Against Ewings Sarcoma (TC32) (AID 1259256; active = well fitted inhibition curve with a large enough effect; also: nearly all actives have a fitted effect of over 45% in size; also: potency is read from the fitted curve at half-maximal effect). In a few lines:
as §2

The structures appear in SMILES notation. Inconclusive results are not listed. Activity calls are given as the source filed them. Unless noted, no rule for the calls is given here.

Molecule `O=c1cc(-c2ccc(O)c(O)c2)oc2cc(O)cc(O)c12` returned a parasite growth, % of DMSO control in [1] of 13%. This molecule came in with a parasite growth, % of control (lower = inhibition) in experiment [2] of 27.8%. This molecule came in with a growth, % of control in experiment [3] of 14%. In addition, the cell viability, % of control (lower = more cytotoxic) in experiment [4] was 264%. For the same molecule, the Potency result in experiment [5], in experiment [6], in experiment [7] and in [8] was “inactive” each time.
`COc1nccc(-c2c(-c3ccc(F)cc3)ncn2C2CCC(O)CC2)n1` (stereo not given) gave a parasite growth, % of DMSO control in experiment [1] of 42.3%. The parasite growth remaining, % of DMSO control (lower = more inhibition) in experiment [9] is 80%. Also, the parasite growth, % of control (lower = inhibition) in experiment [2] was 52.5%. For the same molecule, the growth, % of control in experiment [3] came to 28.5%. In addition, the cell viability, % of control (lower = more cytotoxic) in experiment [4] was found to be 192%. The Potency entry in experiment [5], in experiment [6] and in experiment [8] was “inactive” each time. Also, the Potency in experiment [7] is 14.8 µM (active).
In turn, `O=[N+]([O-])c1ccc(Nc2ccccc2-c2ccccc2)c2nonc12` gave a parasite growth, % of DMSO control in experiment [1] of 33.4%. For the same molecule, the parasite growth remaining, % of DMSO control (lower = more inhibition) in experiment [9] turned out to be 83.4%. The same molecule had a parasite growth, % of control (lower = inhibition) in experiment [2] of 46.7%. In experiment [3], the growth, % of control is 75.1%. In addition, the cell viability, % of control (lower = more cytotoxic) in experiment [4] was found to be 145%. Further, the Potency entry in experiment [5], in [6], in experiment [10], in [8] and in [11] was “inactive” throughout.
Turning to `CC[C@H](CC#N)OC(=O)N[C@@H](C)c1cccc(NC(=O)Nc2ccc(-c3cnco3)c(OC)c2)c1`, in [1], the parasite growth, % of DMSO control worked out at 12.8%. Moreover, the parasite growth, % of control (lower = inhibition) in experiment [2] was found to be 17.5%. For the same molecule, in [4], the cell viability, % of control (lower = more cytotoxic) was found to be 74.3%. For the same molecule, the Potency entry in [5] and in experiment [6] was “inactive” throughout. Further, the Potency in [7], in experiment [8] and in [11] was 0.469 µM (active) each time.
For `CN(C)N=Nc1nc[nH]c1C(N)=O`, the parasite growth, % of DMSO control in experiment [1] was determined as 86.1%. Moreover, in experiment [9], the parasite growth remaining, % of DMSO control (lower = more inhibition) was 94.4%. In addition, in [2], the parasite growth, % of control (lower = inhibition) was 87.6%. The growth, % of control in [3] stood at 61.9%. Further, the cell viability, % of control (lower = more cytotoxic) in [4] came out at 123%. The Potency entry in [5], in [6] and in experiment [8] was “inactive” in each case. Also, the Potency in experiment [10] was 18.7 µM (active).
In turn, `CNc1nc(-c2ccc3c(N)n[nH]c3c2)cc(N2C[C@@H](C(=O)NC3CCCCC3)CC[C@@H]2C)n1` yielded a parasite growth, % of DMSO control in [1] of 5.06%. This molecule also displayed a parasite growth remaining, % of DMSO control (lower = more inhibition) in experiment [9] of 8.54%. In experiment [2], this molecule yielded a parasite growth, % of control (lower = inhibition) of 11.4%. This molecule returned a growth, % of control in [3] of 4.91%. For the same molecule, the cell viability, % of control (lower = more cytotoxic) in experiment [4] worked out at 6.94%. Moreover, the Potency entry in [5] and in experiment [6] was “inactive” throughout. Further, the figures for the Potency in [10], in [7] and in experiment [11] were 6.62 µM (active), 20.9 µM (active) and 6.62 µM (active), respectively.
Molecule `O=C(Nc1ccccc1)Nc1ccc(-c2ccc(C(=O)[C@H]3CCC[C@H]3C(=O)O)cc2)cc1` came in with a parasite growth, % of DMSO control in experiment [1] of 29%. For the same molecule, the parasite growth remaining, % of DMSO control (lower = more inhibition) in experiment [9] is 78.7%. Besides, the parasite growth, % of control (lower = inhibition) in experiment [2] was found to be 32%. Further, in experiment [3], the growth, % of control came to 51.7%. In addition, in [4], the cell viability, % of control (lower = more cytotoxic) was 28.8%. Also, the Potency entry in experiment [5] and in experiment [6] was “inactive” in each case. The results for the Potency in experiment [10] and in [11] were 14.8 µM (active) and 18.7 µM (active), respectively.
Turning to `CN(C)CCOc1cc(-c2cn[nH]c2)ccc1NC(=O)C1COc2ccccc2O1` (stereo not given), the parasite growth, % of DMSO control in experiment [1] came to 29.9%. For the same molecule, the parasite growth remaining, % of DMSO control (lower = more inhibition) in experiment [9] came out at 61.4%. In experiment [2], the parasite growth, % of control (lower = inhibition) was 32.4%. The growth, % of control in experiment [3] worked out at 38.6%. Moreover, the cell viability, % of control (lower = more cytotoxic) in [4] is 73.4%. The Potency result in experiment [5] and in experiment [6] was “inactive” throughout. Further, the Potency in experiment [10] is 14.8 µM (active); in [11], 11.8 µM (active).
Turning to `CC=C1C2C=C(C)CC1(N)c1ccc(=O)[nH]c1C2` (stereo not given), the parasite growth, % of DMSO control in experiment [1] worked out at 100%. In experiment [9], the parasite growth remaining, % of DMSO control (lower = more inhibition) was determined as 19.1%. In [4], the cell viability, % of control (lower = more cytotoxic) was 164%. For the same molecule, the Potency result in experiment [5], in experiment [6] and in [10] was “inactive” throughout.
In experiment [1], `O=S(=O)(NCCNCC=Cc1ccc(Br)cc1)c1cccc2cnccc12` gave a parasite growth, % of DMSO control of 35.6%. The molecule further had a parasite growth remaining, % of DMSO control (lower = more inhibition) in [9] of 19.2%. In [2], this molecule registered a parasite growth, % of control (lower = inhibition) of 35.5%. For the same molecule, in experiment [4], the cell viability, % of control (lower = more cytotoxic) is 247%. In addition, in experiment [5], the Potency result is “inactive”. Further, the Potency in experiment [10] and in experiment [7] was 2.64 µM (active) throughout.

For the origin of these results see PubChem BioAssay (NCATS).
